# mHTT CaM bind: mutant huntingtin-calmodulin interaction inhibitors – biochemical, AlphaScreen, primary screen | inhibition, % at 15 µM | AlphaScreen His-mHTT/GST-CaM binding, luminescence | 190,000 compounds, 3.6% hits | P42858;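 note: 0% = both proteins with DMSO and 100% = one protein alone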
# Pf apPOL inh: Pf-apPOL inhibitors, biochemical, fluorescence; Plasmodium falciparum apicoplast DNA polymerase (apPOL); Recombinant Pf-apPOL, molecular beacon fluorescence, 1.5 h; inhibition, % at 10 µM; 210,000 compounds, 0.25% hits; AID 1794808, 2022
# * = called active by the depositor; . = not tested or not shown. The entries come from a sample that favours hits as a whole. Cut-off read from the data, not from the text of the source: active = inhibition above about 50%; inactive = the rest.
SMILES,mHTT CaM bind,Pf apPOL inh
COc1ccccc1-c1c(Cc2ccccc2)[nH]n2c(=O)cc(-c3ccccc3)nc12,67*,2
CCOc1ccc(-n2c(SCc3cccc(C)c3)nc3c(c2=O)SCC3)cc1,-3,-7
CS(=O)(=O)N1CCC(C(=O)NCc2cc(-c3ccco3)on2)CC1,-8,-2
C=CCSc1nc2ccc(OCC)cc2[nH]1,0,1
COc1ccc(C2C3=C(CC(C)(C)CC3=O)OC3=C2C(=O)CC(C)(C)C3)cc1OC,-3,2
COc1ccc(OC)c(NC(=O)N2CCCC(C)(C(=O)NCc3ccccc3C)C2)c1 (centres undefined),7,4
O=C1Nc2ccc(Br)cc2/C1=C/c1ccccc1,48,-6
COCCC1CCN(C(=O)c2ccc(OC)cc2OC)CC1,-6,-3
Cc1nn(Cc2ccc(F)cc2)c(C)c1NC(=O)CC12CC3CC(CC(C3)C1)C2,33,-8
CCOc1ccccc1CN1CCC(C(=O)N2CCN(c3ccccc3)CC2)CC1,12,-3
O=C(Nc1ccccc1)C1CCN(c2ccc3ccccc3c2)C1=O (centres undefined),3,-3
O=C(O)c1ccccc1N=Cc1nc(-c2ccccc2F)oc1O,9,96*
OC(CNCCOc1ccccc1)Cn1c2ccccc2c2ccccc21 (centres undefined),85*,.
COc1cccc(CN2CCc3c(cc(C(=O)Nc4cc(OC)cc(OC)c4)n3C)C2)c1,62*,-2
Cc1nc(N2CCOCC2)nc(N2CCCC2)c1[N+](=O)[O-],-2,-10
COc1ccc(-n2cc(C(=O)N3CCCCC3)nn2)cc1,-2,4
Cc1ccc(CNc2ccc3c(c2)OCO3)c(C)c1,100*,2
CCOc1ccccc1NC(=O)CN(C)S(=O)(=O)c1ccc2[nH]c3c(c2c1)CCCC3,47,-1
CC(O)c1nc2ccccc2n1Cc1ccccc1 (centres undefined),6,-10
C=CC[n+]1ccc(/C=C/c2ccccc2O)c2ccccc21,69*,-4
COc1ccc(C)cc1NC(=O)CN(C)S(=O)(=O)c1ccc(Br)s1,1,-3
CCOC(=O)c1cccc(NC(=O)N2CCC3(CC2)Nc2cc(F)ccc2-n2cccc23)c1,68*,-2
Cc1c(C(=O)N2CCN(c3ccc(Cl)cc3[N+](=O)[O-])CC2)oc2ccccc12,61*,8
CCCN1C(=O)/C(=C\c2nc3ccccc3c(=O)[nH]2)c2cc(Br)ccc21,68*,4
Cc1nn(C)cc1CN(C)c1nc(C2CC2)nc2c1CCC2,3,5
SMILES,mHTT CaM bind,Pf apPOL inh
Cc1ccc(NC(=O)c2cccnc2-c2ccsc2)c(C)c1,1,1
O=C1c2ccccc2-c2c1cccc2C(=O)N1CCN(c2ccc(Cl)cc2)CC1,100*,7
Cc1ccc(NC(=O)C(=O)NCc2ccco2)cc1Cl,-7,-7
Cc1ccc2nc(-c3cc(N=Cc4ccc([N+](=O)[O-])cc4)ccc3O)[nH]c2c1,55*,1
COC(=O)Oc1c(Cl)cc2oc(=O)sc2c1[N+](=O)[O-],81*,9
COc1ccc(NC(=O)C2=C(C)NC(=O)NC2c2cccs2)c(OC)c1 (centres undefined),2,0
CCCCCCN1C[C@H](n2cc(COC(=O)c3ccccc3)nn2)[C@@H](O)C[C@@H]1c1ccc(OC)cc1,56*,-4
CC[C@@H]1C(c2cccc(Cl)c2)=NN(c2ccc(Br)cc2)[C@H]1C(=O)N1CCOC1=O,95*,6
O=c1/c(=C/c2ccccc2O)sc2n1CN(c1ccc(Cl)cc1)CN=2,13,51*
O=C1NN(c2ccc(Cl)c(Cl)c2)C(=O)/C1=C/c1ccccc1,96*,-3
COCC(C)NC(=O)c1ccc([N+](=O)[O-])cc1Cl (centres undefined),1,109*
CCN(Cc1ccccc1)S(=O)(=O)c1ccc(F)c(C(=O)Nc2cc(C)ccc2OC)c1,-4,31
COc1ccc(N2C(=O)CC(Sc3nc4ccccc4s3)C2=O)cc1 (centres undefined),29,-8
O=C(c1ccc([N+](=O)[O-])cc1)N1CCN(Cc2c[nH]c3ccccc23)CC1,20,-2
CNC(=O)c1cc(N2CCCC2)nc2ccc(F)cc12,-5,-8
CC1(C)CC2CC(C)(CN2C(=O)c2ccccc2NC(=O)CCN2C(=O)c3ccccc3C2=O)C1 (centres undefined),-2,0
C[C@@H](c1ccccc1)N1C[C@H](COCc2ccccc2)Oc2cc(N3CC[C@@H](O)C3)ccc2S1(=O)=O,52*,-7
COc1ccc(-c2csc(Nc3ccc(NC(C)=O)cc3)n2)cc1OC,49,-1

# From PubChem BioAssay
